Assay [1] is described as follows: ATG_XTT_Cytotoxicity: Cytotoxicity Assessment in the Attagene TRANS-FACTORIAL HepG2 Assay (AID 2283584). The procedure, abridged:
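XTT readout of cell number in transfected HepG2 cells, 24 h post-dosing; DMSO serves as negative control and baseline, with activity taken as loss of viability signal.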

The target of assay [2] is Cellular tumor antigen p53 (Homo sapiens) (UniProt P04637). Kind of assay: TOX21_p53_BLA_p2_ratio: Tox21 HCT-116 p53 Agonism Beta-lactamase Assay, Ratio, Phase 2 (AID 2283592). A digest of the protocol: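 Readout: blue/green (460/530 nm) FRET emission ratio after 2 h CCF4-AM loading at room temperature, excitation 405 nm. HCT116 p53 bla cells, 16 h compound exposure at 37C, 5% CO2; agonist direction fitted against DMSO baseline.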

Assay [3] shares this target. Briefly: TOX21_p53_BLA_p3_ratio: Tox21 HCT-116 p53 Agonism Beta-lactamase Assay, Ratio, Phase 3 (AID 2283596). The procedure, abridged:
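Cells were seeded at 4000/well, rested 5 h at 37C, then dosed with DMSO compound solutions (217-fold dilution) for 16 h. CCF4-AM substrate was loaded for 2 h at room temperature, and the 460/530 nm emission ratio was fitted for gain of signal versus DMSO.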

A short description of assay [4]: TOX21_p53_BLA_p4_viability: Viability Assessment in the Tox21 HCT-116 p53 Agonism Beta-lactamase Assay, Phase 4 (AID 2283597).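 Note: hits lower the luminescence signal meaning cytotoxicity.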 The procedure, abridged:
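ATP content by CellTiter-Glo luminescence, 30 min RT, read after the beta-lactamase ratio step. Cells: HCT116, 4000/well, compound added after 5 h, exposure 16 h at 37C. Signal loss = reduced viability.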

Assay [5] has as its target Cellular tumor antigen p53 (Homo sapiens) (UniProt P04637). Briefly: TOX21_p53_BLA_p5_ratio: Tox21 HCT-116 p53 Agonism Beta-lactamase Assay, Ratio, Phase 5 (AID 2283599). A digest of the protocol: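 Beta-lactamase reporter ratio (blue 460 nm over green 530 nm, 405 nm excitation) after 2 h CCF4-AM loading, in HCT-116 cells exposed 16 h at 37 C to compounds pinned at 217-fold dilution. Increases relative to DMSO baseline scored.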

Assay [6] is described as follows: TOX21_p53_BLA_p5_viability: Viability Assessment in the Tox21 HCT-116 p53 Agonism Beta-lactamase Assay, Phase 5 (AID 2283600). The procedure, abridged:
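ATP luminescence (CellTiter-Glo, 30 min, RT) served as the viability read-out, with loss of signal indicating cytotoxicity. Compounds in DMSO were pinned at a 217-fold dilution onto 4000 cells/well and incubated 16 h, 37C.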

Assay [7] concerns the target Cellular tumor antigen p53 (Homo sapiens) (UniProt P04637). Kind of assay: TOX21_p53_BLA_p4_ratio: Tox21 HCT-116 p53 Agonism Beta-lactamase Assay, Ratio, Phase 4 (AID 2283601). A digest of the protocol:
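Signal is the blue/green (460nm/530nm) ratio of cleaved versus uncleaved CCF4-AM substrate, read after 2 h substrate loading. Cells were HCT116 carrying the p53-responsive beta-lactamase reporter, dosed 16 h at 37C, 5% CO2; CellTiter-Glo measured in parallel.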

The nature of assay [8]: TOX21_p53_BLA_p3_viability: Viability Assessment in the Tox21 HCT-116 p53 Agonism Beta-lactamase Assay, Phase 3 (AID 2283593).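 Note: cells exposed to compound for 16 h before reading.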 A digest of the protocol: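 Cellular ATP was quantified by CellTiter-Glo luminescence, read after 30 min at room temperature. Beforehand, HCT116 cells (4000/well) received compound 5 h post-seeding, 217-fold diluted from DMSO, then incubated 16 h at 37C.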

The nature of assay [9]: TOX21_p53_BLA_p2_viability: Viability Assessment in the Tox21 HCT-116 p53 Agonism Beta-lactamase Assay, Phase 2 (AID 2283591).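 Note: actives lower the ATP signal meaning cytotoxicity.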 A digest of the protocol: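 Cytotoxicity readout: CellTiter-Glo ATP luminescence, 30 min at room temperature, after the beta-lactamase read. Cells were HCT116 exposed 16 h at 37C to compounds pin-transferred at 217-fold dilution from DMSO stocks.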

The text below walks through data of PubChem BioAssay (EPA / NIEHS).

Structures are written as SMILES. Inconclusive results are not listed. The source holds several records for some structures; these can differ, active in one and inactive in another. Activity calls are given as the source filed them. Rule for the calls: active = hit-call score of the fitted dose curve at least 0.9, where 1 is the maximum; inconclusive = response in the unintended direction; inactive = score below 0.9.

Cellular tumor antigen p53 (Homo sapiens), sequence (P04637 whole entry, looked up): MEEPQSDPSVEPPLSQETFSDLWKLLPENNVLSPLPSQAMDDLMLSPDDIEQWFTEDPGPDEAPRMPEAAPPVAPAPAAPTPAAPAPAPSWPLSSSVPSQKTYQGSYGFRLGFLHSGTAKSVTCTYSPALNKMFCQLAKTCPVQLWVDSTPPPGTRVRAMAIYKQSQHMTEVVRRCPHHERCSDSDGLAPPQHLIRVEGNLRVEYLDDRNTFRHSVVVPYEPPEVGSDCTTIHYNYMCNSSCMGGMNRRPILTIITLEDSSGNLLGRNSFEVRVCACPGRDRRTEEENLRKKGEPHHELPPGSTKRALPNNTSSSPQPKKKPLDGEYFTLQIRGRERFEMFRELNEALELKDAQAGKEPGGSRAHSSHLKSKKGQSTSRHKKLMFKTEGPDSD

In the case of `CCNC(=S)NCC`, the compound was called inactive in assay [1], in assay [2], in assay [3], in assay [4], in assay [5] and in assay [6]. Also, the outcome in assay [7] was inactive.
For the compound `CCOc1ccc(NC(C)=O)cc1`, the call in assay [1], in assay [2], in assay [8], in assay [3], in [4] and in [5] was inactive. For the same compound, the result in assay [6] and in assay [7] was inactive.
For `CCO[Si](CC)(OCC)OCC`, the call in assay [9], in assay [2], in [3], in assay [4], in assay [6] and in assay [7] was inactive.
For the compound `CC(C)Cc1ccc(C(C)C(=O)O)cc1` (stereo unspecified), the compound was called inactive in [9], in [2], in assay [3], in [4], in assay [5] and in [6].
Turning to `CC(C)Cc1ccccc1`, the compound was classed as inactive in [1], in [3], in assay [4], in [5], in [6] and in [7].
On to `CCCCCCCCCCOC(=O)c1ccccc1C(=O)OCCCCCCCC`, for which the compound was classed as inactive in assay [1], in assay [4] and in assay [5].
Regarding `CC(=O)C1=C(C)[C@@H]2C[C@@]3(C1)[C@H](C)CC[C@H]3C2(C)C`, the call in assay [1], in assay [8], in assay [3], in assay [5], in assay [6] and in [7] was inactive.
`c1ccc(Cc2ccccc2)cc1`: the outcome in [1], in assay [3] and in assay [6] was inactive.
In the case of `CCC(C)COC(=O)CC(C)C` (stereo unspecified), the outcome in [9], in assay [2], in assay [8], in assay [3], in [5] and in [6] was inactive. Moreover, in assay [7], the outcome was inactive. For the same compound, the AC50 in assay [4] was 46.1 µM (active).
Take `NCCN1CCNCC1`: the call in [9], in assay [2], in assay [8], in assay [3], in assay [4] and in assay [5] was inactive. The call in assay [6] and in assay [7] was inactive. In addition, the AC50 in assay [2] is 0.307 nM (active).
`CC1(C)CC(=O)CC(C)(C)N1`: the compound was classed as inactive in assay [1], in [3], in assay [4], in assay [5] and in assay [7].
For the compound `CC/C=C\CCOC(C)OCC` (stereo unspecified), the compound was called inactive in assay [1], in [3] and in assay [5].
As for `Nc1cc([N+](=O)[O-])ccc1C(=O)O`, the compound was called inactive in [1], in assay [3], in [4], in assay [5], in assay [6] and in [7].
Consider `CC(CO)c1ccccc1` (stereo unspecified), for which the compound was classed as inactive in assay [9], in assay [2], in assay [8], in assay [3], in [4] and in assay [5]. Further, the outcome in assay [6] and in assay [7] was inactive.
Regarding `CC(O)CNCC(C)O` (stereo unspecified), the compound was called inactive in assay [1], in assay [3], in [4], in assay [5] and in assay [7].
Turning to `CCCCCCCCCCCCS`, the result in [9], in assay [2], in assay [3], in assay [4], in assay [5] and in assay [6] was inactive. Moreover, in [7], the outcome was inactive.
`CC(=O)CC(C)(C)C1CCCCC1`: the compound was classed as inactive in [1], in assay [3], in assay [4], in [5], in [6] and in [7].
Regarding `CC(=O)C1C(=O)C=C(C)OC1=O` (stereo unspecified), the result in assay [1], in assay [8], in assay [3], in assay [5] and in [7] was inactive.
For `OCCCO`, the compound was called inactive in assay [1], in [5], in assay [6] and in [7].
For the compound `CC1=CC[C@@H]2C[C@H]1C2(C)C`, the call in [1], in assay [8] and in assay [4] was inactive.
Consider `C=C(C)C(=O)OCCC[Si](OC)(OC)OC`, for which the compound was classed as inactive in [9], in assay [2], in assay [8], in assay [3], in [4] and in assay [5]. Besides, the result in assay [6] and in [7] was inactive.
As for `CC(C)COC(=O)c1ccccc1O`, the result in [1], in assay [8], in assay [3], in assay [4], in assay [5] and in assay [6] was inactive. In addition, the result in assay [7] was inactive.
`C=CCOC(=O)/C=C\C(=O)OCC=C`: the compound was classed as inactive in assay [9], in assay [2], in [8], in assay [3], in [5] and in assay [6]. Also, the outcome in assay [7] was inactive.
As for `C=CC(C)CCCC(C)(C)O` (stereo unspecified), the call in assay [1], in assay [8], in [3], in assay [4], in [5] and in [6] was inactive. Moreover, the result in assay [7] was inactive.
As for `CC/C=C\CCCCO`, the call in [1], in assay [5], in [6] and in [7] was inactive.
Consider `CCC(C)(C)C1CCC(=O)CC1`, for which the call in assay [9], in assay [2], in assay [8], in assay [3], in [5] and in assay [6] was inactive. The outcome in assay [7] was inactive.
As for `CCCCCCCC(=O)N(C)C`, the compound was classed as inactive in assay [9], in [2], in [3], in [4], in assay [5] and in assay [6]. Further, the outcome in [7] was inactive.
With `CN(C)CCCNCCCN(C)C`, the call in assay [9], in assay [2], in assay [8], in assay [3], in assay [4] and in assay [5] was inactive. The compound was classed as inactive in assay [6] and in assay [7].
Regarding `C=C(C)C(=O)OCCN(C)C`, the outcome in assay [1], in assay [8], in [3], in assay [4] and in [6] was inactive.
`C=C(C)C(=O)OCCC(C)OC(=O)C(=C)C` (stereo unspecified): the outcome in assay [1], in [4], in [5] and in assay [7] was inactive.
As to `Cc1cc(N)n(-c2ccccc2)n1`, the outcome in [1] and in assay [7] was inactive.
For the compound `CCCCN(CCO)CCO`, the compound was classed as inactive in assay [1], in assay [3] and in [6].
As to `CC(C)C(=O)c1ccccc1`, the call in assay [1], in assay [8], in [3] and in assay [5] was inactive.
With `C=CC(=O)OCCCCCC`, the call in [1], in assay [8], in [3], in assay [4], in assay [5] and in assay [7] was inactive.
For the compound `COC(=O)c1cccc(C(=O)OC)c1`, the outcome in assay [9], in assay [2], in assay [3], in [4], in assay [5] and in [6] was inactive. In addition, the outcome in [7] was inactive.
Consider `O=S(=O)(O)c1cc(O)c(O)c(S(=O)(=O)O)c1`, for which the call in [9], in assay [2], in assay [8], in [4], in assay [6] and in [7] was inactive.
As for `CC(C)(O)C(=O)c1ccc(OCCO)cc1`, the result in assay [1], in [3], in assay [5] and in [6] was inactive.
Regarding `CC(=O)Nc1cc(S(=O)(=O)O)cc2cc(S(=O)(=O)O)c(N=Nc3ccccc3)c(O)c12`, the compound was classed as inactive in [1], in assay [3], in assay [4], in assay [5], in [6] and in assay [7].

The AC50 is the concentration at which the activity in the assay is half-maximal.
